Experimental data as given in PubChem BioAssay (NCI).
About 83,000 compounds went through this panel and 20% of them were active in at least one assay; those are over-represented in the sample as a whole.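 Negative percent growth values reflect cell death: -40 means 40% of the cells present at the start died, and -100 means all died.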 Activity calls are given as the source filed them. The calls were made as follows: active = growth percent below 10; inactive = the rest.

Tested on: HT29 colon
Assay: NCI-60 one-dose screen, 48 h (100 = growth as untreated, 0 = no growth, -100 = all killed)
Conditions: 10 µM unless noted

With `C=C1c2c(C)nn(-c3ccc(N)cc3)c2N(C)C23CC1C1(C)c4c(C)nn(-c5ccc(N)cc5)c4N(C)C(C)(CC12)C3` (stereo not drawn) as the molecule, how does the growth read?
The growth was 61.7% (inactive).

`C=CCOc1cccc(/C=C2\SC(=Nc3ccc(O)cc3)NC2=O)c1` was tested. Which growth did it give?
The growth was 11.7% (inactive).

How did the growth turn out when `COc1cc(C2CC(=O)Nc3n[nH]c(-c4ccccc4)c32)cc(OC)c1OC` (stereo not drawn) was run?
The growth was 47.1% (inactive).

With `CN1CCN(C(=O)[C@@]2(C)CC[C@]3(C)CC[C@]4(C)C(=CC[C@@H]5[C@@]6(C)C/C(=C/c7ccncc7)C(=O)C(C)(C)[C@@H]6CC[C@]54C)[C@@H]3C2)CC1` as the molecule, how does the growth read?
The growth was 10.9% (inactive).

With `CCOc1cc(C2C(Cl)C(=O)N2n2cnnc2)ccc1O` (stereo not drawn) as the molecule, how does the growth read?
Its growth is 96.9% (inactive).

How did the growth turn out when `Nc1c(C(=O)Nc2ccccc2)sc2nc3c(cc12)CCCCCC3` was run?
Its growth is -9.08% (active).

How did the growth turn out when `Cn1c(NCCc2ccc(O)c(O)c2)nc2c1c(=O)n(Cc1ccc(Cl)cc1)c(=O)n2C` was run?
The growth was 101% (inactive).

How did the growth turn out when `CCCCNCC(=O)Nc1ccc(C(=O)OCC)cc1` was run?
The growth was 86.7% (inactive).

For `CCCCCCN(CCCCCC)CC(O)c1cccc2ccc(Cl)cc12` (stereo not drawn), which growth is on record?
Its growth is 15.9% (inactive).

`O=C(c1ccccc1)c1ccc(Cl)c([N+](=O)[O-])c1` was tested. Which growth did it give?
The growth was 83% (inactive).

With `C[C@@H]1CC[C@@H]2[C@@H]1[C@H](OC(=O)/C=C/c1ccccc1)[C@]1(C3CCCCC3)C[C@@H](NC(=O)CO)[C@@]2(C)O1` as the molecule, how does the growth read?
The growth was 86% (inactive).

For `N[C@@H]1CCC[C@H]1NCCCCN1C(=O)c2cccc3cccc(c23)C1=O`, which growth is on record?
The growth was 33.8% (inactive).

Which growth does the source give for `NC(N)=N/N=C(/c1ccccc1)c1ccc(N)cc1` here?
The growth was 132% (inactive).

With `O=C1N/C(=N/O)S/C1=C/c1cn(-c2ccccc2)nc1-c1ccccc1` as the molecule, how does the growth read?
Its growth is 112% (inactive).

`COC1=CC(c2ccc[nH]2)=N/C1=C\c1[nH]c(C)c(C(=O)OCCn2cc(CCC[C@@H]3Cc4cc(O)ccc4C4CC[C@]5(C)[C@@H](O)CC[C@H]5C43)nn2)c1C` (stereo partly drawn) was tested. Which growth did it give?
Its growth is 18.9% (inactive).

With `N#Cc1c(Oc2ccc([N+](=O)[O-])cc2)nc2sc3cc(Cl)ccc3n2c1=N` as the molecule, how does the growth read?
The growth was 33.4% (inactive).

How did the growth turn out when `COc1cc2c(=O)n(CCCn3ccnc3)c3c4cc5c(cc4ccc3c2cc1OC)OCO5` was run?
Its growth is -24% (active).

How did the growth turn out when `CN(C)S(=O)(=O)n1cnc([C@@H]2[C@@H]3C(=O)OC[C@@H]3C[C@]23N=CN(Cc2ccccc2)C3=O)c1` was run?
Its growth is 89.7% (inactive).

With `CCCCS(=O)(=O)Oc1ccc(-c2nc(C)c(C(=O)OCC)s2)cc1C=O` as the molecule, how does the growth read?
The growth was 18.5% (inactive).

How did the growth turn out when `COc1ccc(Oc2nc(Nc3ccc(N4CCCCC4)nc3)ncc2NC(=O)c2cc(OC)cc(OC)c2)cc1` was run?
Its growth is 13.8% (inactive).

With `COc1cc(/C=C/c2nc(Nc3ccc(S(=O)(=O)Nc4cc(C)on4)cc3)c3ccccc3n2)ccc1O` as the molecule, how does the growth read?
The growth was 85.4% (inactive).

For `COc1ccc(OC)c(C(=O)Nc2cccc(-c3cc(=O)c4ccccc4o3)c2)c1`, which growth is on record?
The growth was 91.3% (inactive).

For `CN1CCN(C2=C(Cl)C(=O)c3ccccc3C2=O)CC1`, which growth is on record?
Its growth is 66.7% (inactive).

How did the growth turn out when `CS(=O)(=O)c1ccc(-c2[nH]c3ccc(F)cc3c2/C=N/NC(N)=S)cc1` was run?
The growth was 3.14% (active).

Tested on: SNB-75 CNS
Assay: as above
Conditions: 10 µM unless noted

`CCN(CC)CCNc1ccc(C)c2sc3cc(C)ccc3c(=O)c12` was tested. Which growth did it give?
Its growth is 67.2% (inactive).

`CCOC(=O)c1sc2ccc(NCc3nc[nH]c3C)cc2c1NC(=O)c1cc(OC)c(OC)c(OC)c1` was tested. Which growth did it give?
Its growth is 92.8% (inactive).

Which growth does the source give for `O=C(NCc1cccnc1)c1cc(-c2csc3c(=O)cc(N4CCOCC4)oc23)cc2c1OCCO2` here?
The growth was -9.26% (active).

For `COc1ccc(/C=C(\C#N)n2nnc3ccccc32)cc1`, which growth is on record?
Its growth is -31.7% (active).

For `COc1ccc(C(=O)/C=C/C23c4ccccc4C(c4ccccc42)C2C(=O)NC(=O)C23)cc1` (stereo not drawn), which growth is on record?
The growth was 85% (inactive).

Which growth does the source give for `CCN(CC)CCOc1ccc(/C(=C(\C)c2ccc(OC)c(F)c2)c2ccc(Cl)cc2)cc1` here?
The growth was 94.7% (inactive).

With `O=C1CSC(c2ccccc2O)N1c1nnc(Cn2cnnc2)o1` (stereo not drawn) as the molecule, how does the growth read?
Its growth is 66.8% (inactive).

Which growth does the source give for `O=C1CSC(c2ccc(O)cc2)N1c1nnc(Cn2cnnc2)o1` (stereo not drawn) here?
The growth was 53.8% (inactive).

With `O=C(NCOC(O)C(Cl)(Cl)Cl)NCOC(O)C(Cl)(Cl)Cl` (stereo not drawn) as the molecule, how does the growth read?
The growth was 85.6% (inactive).

For `CCOC(=O)c1c(C)[nH]c(C(=O)CCC(=O)OC)c1C`, which growth is on record?
Its growth is 106% (inactive).

How did the growth turn out when `O=C1CC(c2ccc3c(c2)OCO3)Nc2cc3c(cc21)OCO3` (stereo not drawn) was run?
Its growth is 14.3% (inactive).

Which growth does the source give for `O=C1/C(=C/c2ccccc2[N+](=O)[O-])COc2ccc(O)c(O)c21` here?
Its growth is 22.8% (inactive).

Which growth does the source give for `Cc1nc(-c2ccccc2)cc2c(O)c(C(=O)N/N=C/c3ccc(N(C)C)cc3)[nH]c(=O)c12` here?
The growth was 62.2% (inactive).

With `N#Cc1c(N)n2c(nc1=Nc1ccc(Cl)cc1)sc1cc(Cl)ccc12` as the molecule, how does the growth read?
Its growth is 21.1% (inactive).

`COc1cc(NC(=O)c2cccc(-c3cc(=O)c4c(O)c(OC)c(OC)cc4o3)c2)cc(OC)c1OC` was tested. Which growth did it give?
The growth was 32.3% (inactive).

With `C=C1c2c(C)nn(-c3ccc(N)cc3)c2N(C)C23CC1C1(C)c4c(C)nn(-c5ccc(N)cc5)c4N(C)C(C)(CC12)C3` (stereo not drawn) as the molecule, how does the growth read?
The growth was 109% (inactive).

`C=CCOc1cccc(/C=C2\SC(=Nc3ccc(O)cc3)NC2=O)c1` was tested. Which growth did it give?
The growth was -18.6% (active).

Which growth does the source give for `COc1cc(C2CC(=O)Nc3n[nH]c(-c4ccccc4)c32)cc(OC)c1OC` (stereo not drawn) here?
Its growth is 47.7% (inactive).

`CN1CCN(C(=O)[C@@]2(C)CC[C@]3(C)CC[C@]4(C)C(=CC[C@@H]5[C@@]6(C)C/C(=C/c7ccncc7)C(=O)C(C)(C)[C@@H]6CC[C@]54C)[C@@H]3C2)CC1` was tested. Which growth did it give?
Its growth is 62.7% (inactive).

How did the growth turn out when `CCOc1cc(C2C(Cl)C(=O)N2n2cnnc2)ccc1O` (stereo not drawn) was run?
Its growth is 72.5% (inactive).

For `Nc1c(C(=O)Nc2ccccc2)sc2nc3c(cc12)CCCCCC3`, which growth is on record?
The growth was 4.5% (active).

With `Cn1c(NCCc2ccc(O)c(O)c2)nc2c1c(=O)n(Cc1ccc(Cl)cc1)c(=O)n2C` as the molecule, how does the growth read?
The growth was 57.1% (inactive).

Which growth does the source give for `CCCCNCC(=O)Nc1ccc(C(=O)OCC)cc1` here?
The growth was 108% (inactive).

Which growth does the source give for `CCCCCCN(CCCCCC)CC(O)c1cccc2ccc(Cl)cc12` (stereo not drawn) here?
Its growth is 116% (inactive).

With `O=C(c1ccccc1)c1ccc(Cl)c([N+](=O)[O-])c1` as the molecule, how does the growth read?
The growth was 87.7% (inactive).

Which growth does the source give for `C[C@@H]1CC[C@@H]2[C@@H]1[C@H](OC(=O)/C=C/c1ccccc1)[C@]1(C3CCCCC3)C[C@@H](NC(=O)CO)[C@@]2(C)O1` here?
The growth was 85% (inactive).

With `N[C@@H]1CCC[C@H]1NCCCCN1C(=O)c2cccc3cccc(c23)C1=O` as the molecule, how does the growth read?
Its growth is 84.4% (inactive).

For `NC(N)=N/N=C(/c1ccccc1)c1ccc(N)cc1`, which growth is on record?
The growth was 122% (inactive).

Which growth does the source give for `O=C1N/C(=N/O)S/C1=C/c1cn(-c2ccccc2)nc1-c1ccccc1` here?
Its growth is 70.6% (inactive).

With `COC1=CC(c2ccc[nH]2)=N/C1=C\c1[nH]c(C)c(C(=O)OCCn2cc(CCC[C@@H]3Cc4cc(O)ccc4C4CC[C@]5(C)[C@@H](O)CC[C@H]5C43)nn2)c1C` (stereo partly drawn) as the molecule, how does the growth read?
Its growth is 44.7% (inactive).

How did the growth turn out when `N#Cc1c(Oc2ccc([N+](=O)[O-])cc2)nc2sc3cc(Cl)ccc3n2c1=N` was run?
The growth was 29.7% (inactive).

With `COc1cc2c(=O)n(CCCn3ccnc3)c3c4cc5c(cc4ccc3c2cc1OC)OCO5` as the molecule, how does the growth read?
The growth was 1.74% (active).

Which growth does the source give for `CN(C)S(=O)(=O)n1cnc([C@@H]2[C@@H]3C(=O)OC[C@@H]3C[C@]23N=CN(Cc2ccccc2)C3=O)c1` here?
Its growth is 67.5% (inactive).

With `CCCCS(=O)(=O)Oc1ccc(-c2nc(C)c(C(=O)OCC)s2)cc1C=O` as the molecule, how does the growth read?
Its growth is 89% (inactive).

Which growth does the source give for `COc1ccc(Oc2nc(Nc3ccc(N4CCCCC4)nc3)ncc2NC(=O)c2cc(OC)cc(OC)c2)cc1` here?
The growth was 34.1% (inactive).

Which growth does the source give for `COc1cc(/C=C/c2nc(Nc3ccc(S(=O)(=O)Nc4cc(C)on4)cc3)c3ccccc3n2)ccc1O` here?
The growth was 59.7% (inactive).

For `COc1ccc(OC)c(C(=O)Nc2cccc(-c3cc(=O)c4ccccc4o3)c2)c1`, which growth is on record?
The growth was 64.4% (inactive).

Which growth does the source give for `CN1CCN(C2=C(Cl)C(=O)c3ccccc3C2=O)CC1` here?
Its growth is 90.9% (inactive).

`CS(=O)(=O)c1ccc(-c2[nH]c3ccc(F)cc3c2/C=N/NC(N)=S)cc1` was tested. Which growth did it give?
The growth was 22.4% (inactive).
